About 2,000 (36%) of roughly 5,500 compounds were called active. Another 18% or so got no clear call; they are omitted. Cut-off read from the data, not from the text of the source: active = normalized growth mostly below about 0.91 (no sharp cut-off); inconclusive = no clear call, values can overlap the other calls; inactive = mostly above about 0.92. The list shows a part of the results.
Test: chemical genetic growth profiling, strain panel (AID 1159580);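 note: tested at 20 µM; growth read once vehicle control cultures reached saturation at 30 °C; 1 = growth at the plate median or of vehicle wells; lower values mean less growth of the strain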
Settings: S. cerevisiae deletion strains, growth OD

Measured: normalized growth

C=C1C2=CC(=O)O[C@@H](c3ccoc3)[C@]2(C)CCC1[C@@]1(C)C=CC(=O)C(C)(C)[C@@H]1CC(=O)OC (stereo partly drawn)
inactive: locus YAL021C, strain ccr4, hits give low values 1.04 | locus YAL026C, strain drs2, hits give low values 0.996 | locus YAL030W, strain snc1, hits give low values 0.998 | locus YBL061C, strain skt5, hits give low values 0.999 | locus YBR009C, strain hhf1, hits give low values 1.02 | locus YBR021W, strain FUR4, hits give low values 0.989 | locus YBR023C, strain chs3, hits give low values 1.01 | locus YBR171W, strain sec66, hits give low values 0.983 | locus YBR229C, strain ROT2, hits give low values 1 | locus YBR231C, strain swc5, hits give low values 0.982 | locus YBR279W, strain paf1, hits give low values 1 | locus YCL011C, strain gbp2, hits give low values 1.01 | locus YCL016C, strain dcc1, hits give low values 1.04 | locus YCL029C, strain bik1, hits give low values 0.983 | locus YCL061C, strain MRC1, hits give low values 1.01 | locus YCL069W, strain vba3, hits give low values 0.984 | locus YCR088W, strain abp1, hits give low values 0.982 | locus YDL005C, strain med2, hits give low values 0.996 | locus YDL035C, strain GPR1, hits give low values 0.991 | locus YDL040C, strain nat1, hits give low values 0.999 | locus YDL074C, strain BRE1, hits give low values 1.02 | locus YDL101C, strain DUN1, hits give low values 1.01 | locus YDL185W, strain tfp1, hits give low values 0.988 | locus YDL192W, strain arf1, hits give low values 0.999 | locus YDR001C, strain nth1, hits give low values 0.994 | locus YDR069C, strain doa4, hits give low values 0.991 | locus YDR101C, strain arx1, hits give low values 0.958 | locus YDR137W, strain rgp1, hits give low values 0.999 | locus YDR150W, strain NUM1, hits give low values 1.01 | locus YDR159W, strain sac3, hits give low values 0.953 | locus YDR162C, strain NBP2, hits give low values 1 | locus YDR195W, strain ref2 0.95 | locus YDR297W, strain sur2, hits give low values 0.988 | locus YDR318W, strain mcm21, hits give low values 1.01 | locus YDR334W, strain swr1, hits give low values 0.982 | locus YDR335W, strain msn5, hits give low values 0.997 | locus YDR388W, hits give low values 1 | locus YDR392W, strain spt3, hits give low values 1.03 | locus YDR502C, strain sam2, hits give low values 0.988 | locus YEL003W, strain gim4, hits give low values 0.994 | locus YEL037C, strain rad23, hits give low values 1 | locus YEL061C, strain CIN8 (second series), hits give low values 0.978 | locus YER015W, strain faa2, hits give low values 1.01 | locus YER016W, strain bim1, hits give low values 0.985 | locus YER110C, hits give low values 0.997 | locus YER111C, strain swi4, hits give low values 0.986 | locus YER155C, strain BEM2 (second series), hits give low values 1.02 | locus YER155C, strain BEM2, hits give low values 0.982 | locus YER167W, strain BCK2, hits give low values 1 | locus YFR010W, strain ubp6, hits give low values 0.972 | locus YGL078C, strain dbp3, hits give low values 0.999 | locus YGL086W, strain mad1, hits give low values 0.999 | locus YGL167C, strain pmr1, hits give low values 1.01 | locus YGL173C, strain kem1, hits give low values 0.99 | locus YGL227W, strain vid30, hits give low values 0.992 | locus YGL240W, strain doc1, hits give low values 0.994 | locus YGL248W, strain PDE1, hits give low values 1.01 | locus YGL253W, strain hxk2, hits give low values 0.937 | locus YGR078C, strain PAC10, hits give low values 1.01 | locus YGR135W, strain pre9, hits give low values 1.01 | locus YGR252W, strain gcn5, hits give low values 0.976 | locus YHR013C, strain ard1, hits give low values 1.01 | locus YHR027C, strain rpn1, hits give low values 0.976 | locus YHR079C, strain IRE1 (second series), hits give low values 0.985 | locus YHR094C, strain hxt1, hits give low values 0.996 | locus YHR129C, strain ARP1, hits give low values 1.01 | locus YHR142W, strain chs7, hits give low values 1.01 | locus YHR200W, strain rpn10, hits give low values 1 | locus YIL066C, strain RNR3, hits give low values 1.01 | locus YIL073C, strain SPO22, hits give low values 1.02 | locus YIL125W, strain kgd1, hits give low values 0.995 | locus YIR030C, strain dcg1, hits give low values 1 | locus YJL092W, strain hpr5, hits give low values 0.984 | locus YJL095W, strain BCK1 (second series), hits give low values 0.986 | locus YJL095W, strain BCK1, hits give low values 1.02 | locus YJL115W, strain asf1, hits give low values 0.999 | locus YJL129C, strain trk1, hits give low values 0.99 | locus YJL134W, strain LCB3, hits give low values 0.997 | locus YJL154C, strain vps35, hits give low values 0.995 | locus YJL164C, strain tpk1, hits give low values 1.02 | locus YJL166W, strain qcr8, hits give low values 0.996 | locus YJL168C, strain set2, hits give low values 1 | locus YJL187C, strain SWE1 (second series), hits give low values 1.01 | locus YJL187C, strain SWE1, hits give low values 0.99 | locus YJR075W, strain HOC1, hits give low values 0.993 | locus YKL009W, strain mrt4, hits give low values 0.976 | locus YKL068W, hits give low values 0.997 | locus YKL085W, strain MDH1 (second series), hits give low values 0.992 | locus YKL085W, strain MDH1, hits give low values 0.992 | locus YKL160W, strain elf1, hits give low values 1.06 | locus YKR001C, strain vps1, hits give low values 0.998 | locus YKR026C, strain gcn3, hits give low values 0.976 | locus YKR091W, strain srl3, hits give low values 0.994 | locus YLL001W, strain dnm1, hits give low values 0.99 | locus YLL026W, hits give low values 0.989 | locus YLL041C, strain sdh2, hits give low values 0.987 | locus YLR027C, strain aat2, hits give low values 0.978 | locus YLR039C, strain RIC1, hits give low values 1.05 | locus YLR058C, strain SHM2, hits give low values 1.01 | locus YLR102C, strain apc9, hits give low values 1 | locus YLR221C, strain rsa3, hits give low values 0.987 | locus YLR258W, strain gsy2, hits give low values 1.02 | locus YLR262C, strain YPT6 (second series), hits give low values 0.997 | locus YLR262C, strain YPT6, hits give low values 1.08 | locus YLR268W, strain sec22, hits give low values 0.996 | locus YLR320W, strain mms22, hits give low values 1.01 | locus YLR342W, strain FKS1 (second series), hits give low values 1.01 | locus YLR342W, strain FKS1, hits give low values 0.995 | locus YLR357W, strain rsc2, hits give low values 1.03 | locus YLR370C, strain arc18, hits give low values 0.97 | locus YLR371W, strain rom2, hits give low values 0.998 | locus YLR384C, strain iki3, hits give low values 1 | locus YLR418C, strain cdc73, hits give low values 1.01 | locus YML016C, strain PPZ1, hits give low values 0.998 | locus YML032C, strain rad52, hits give low values 0.984 | locus YML120C, strain ndi1, hits give low values 1.02 | locus YML124C, strain tub3, hits give low values 0.997 | locus YMR058W, strain fet3, hits give low values 1 | locus YMR078C, strain ctf18, hits give low values 1 | locus YMR125W, strain sto1, hits give low values 1 | locus YMR129W, hits give low values 0.991 | locus YMR205C, strain PFK2, hits give low values 1.07 | locus YMR223W, strain ubp8, hits give low values 0.989 | locus YMR231W, strain pep5, hits give low values 0.973 | locus YMR307W, strain GAS1, hits give low values 1.03 | locus YNL067W, strain RPL9B, hits give low values 1 | locus YNL071W, strain lat1, hits give low values 0.996 | locus YNL209W, strain ssb2, hits give low values 1.03 | locus YNL233W, strain BNI4, hits give low values 1.01 | locus YNL248C, strain rpa49, hits give low values 0.966 | locus YNL250W, strain rad50, hits give low values 0.997 | locus YNL271C, strain bni1, hits give low values 0.995 | locus YNL298W, strain CLA4, hits give low values 0.988 | locus YNL307C, strain MCK1, hits give low values 1 | locus YNL322C, strain KRE1 (second series), hits give low values 0.995 | locus YNL322C, strain KRE1, hits give low values 0.995 | locus YNR049C, strain mso1, hits give low values 0.99 | locus YNR052C, strain pop2, hits give low values 1.01 | locus YOL012C, strain htz1 1.06 | locus YOL147C, strain pex11, hits give low values 0.996 | locus YOR001W, strain rrp6, hits give low values 0.947 | locus YOR061W, strain CKA2, hits give low values 0.994 | locus YOR069W, strain VPS5, hits give low values 1 | locus YOR070C, strain gyp1, hits give low values 1 | locus YOR080W, strain dia2, hits give low values 0.983 | locus YOR083W, strain WHI5, hits give low values 1.06 | locus YOR106W, strain vam3, hits give low values 1.03 | locus YOR136W, strain idh2, hits give low values 0.993 | locus YOR144C, strain elg1, hits give low values 0.995 | locus YOR184W, strain ser1, hits give low values 0.992 | locus YOR265W, strain rbl2, hits give low values 0.984 | locus YOR270C, strain vph1, hits give low values 0.991 | locus YOR290C, strain snf2, hits give low values 1.06 | locus YOR316C, strain cot1, hits give low values 0.95 | locus YPL051W, strain arl3, hits give low values 0.985 | locus YPL078C, strain atp4, hits give low values 1.05 | locus YPL106C, strain sse1, hits give low values 1.08 | locus YPL240C, strain hsp82, hits give low values 0.992 | locus YPR119W, strain clb2, hits give low values 1 | locus YPR141C, strain kar3, hits give low values 0.999 | locus YPR163C, strain tif3, hits give low values 0.991 | locus YPR167C, strain met16, hits give low values 0.992 | strain wtn01, hits give low values 0.978

From PubChem BioAssay AID1159580 (chemical genetic matrix, 2015)
